# Source: PubChem (National Center for Advancing Translational Sciences (NCATS))
# Sampled rows, rich in hits. Any-hit rate of the full collection: about 10%.
# NPR1 antag – antagonists of human natriuretic peptide receptor Npr1; Potency, µM (series often up to 46.3 µM), without a hit: top-dose activity change, negative = inhibition, actives largely listed as inhibitors; 1.6% of 76,000 active; HEK293 hNpr1 GloSensor cGMP, ANP-stimulated luminescence; calls by dose curve; further: on the % scale 0 is the no-effect control and ±100 the full control effect; nearly all actives have a fitted effect of over 60% in size
#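 HEK293 cells stably expressing human Npr1 and cGMP GloSensor pGS-40F, loaded 2 h with 2% GloSensor reagent, given compound 30 min at room temperature. Luminescence read before and 20 min after 0.1 nM hNppA.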
# HEK cytotox – HEK 293 cell cytotoxicity. 6.6% of 94,000 active. Potency, µM (top dose mostly 115 µM), without a hit: at the highest dose activity change, negative = cytotoxicity, actives largely listed as inhibitors. HEK 293 viability, ATP luminescence (CellTiter-Glo), 48-72 h; further: on the % scale 0 is the no-effect control and ±100 the full control effect; nearly all actives have a fitted effect of over 60% in size
#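 250 HEK 293 cells/well; compound by pintool; incubated 48 or 72 hr at 37 degree Celsius; CellTiter-Glo added, 10 min RT, luminescence imaged.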
# NIH3T3 tox – cytotoxic compounds in NIH 3T3 cells. NIH 3T3 viability, CellTiter-Glo ATP luminescence, 48-72 h. 4.3% of 94,000 active. Potency, µM (series often up to 96.7 µM), inactives show at the highest dose activity change, negative = cytotoxicity, most hits filed as inhibitors. AID 1345082; further: on the % scale 0 is the no-effect control and ±100 the full control effect; nearly all actives have a fitted effect of over 55% in size
#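 First NIH 3T3 cells are plated at 400 cells/well; next compound is pinned in; then plates incubate 48 or 72 hr at 37 °C; finally CellTiter-Glo is added and luminescence read after 10 min.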
# FLuc inh-1 – inhibitors of firefly (Photinus pyralis) luciferase. P08659. purified P. pyralis luciferase, luminescence, biochemical. Potency, µM (series often up to 115 µM), usual class: inhibitors. 2.5% of 76,000 active. AID 1347043; further: on the % scale 0 is the no-effect control and ±100 the full control effect; nearly all actives have a fitted effect of over 65% in size
# Target sequence (P08659 whole entry, looked up): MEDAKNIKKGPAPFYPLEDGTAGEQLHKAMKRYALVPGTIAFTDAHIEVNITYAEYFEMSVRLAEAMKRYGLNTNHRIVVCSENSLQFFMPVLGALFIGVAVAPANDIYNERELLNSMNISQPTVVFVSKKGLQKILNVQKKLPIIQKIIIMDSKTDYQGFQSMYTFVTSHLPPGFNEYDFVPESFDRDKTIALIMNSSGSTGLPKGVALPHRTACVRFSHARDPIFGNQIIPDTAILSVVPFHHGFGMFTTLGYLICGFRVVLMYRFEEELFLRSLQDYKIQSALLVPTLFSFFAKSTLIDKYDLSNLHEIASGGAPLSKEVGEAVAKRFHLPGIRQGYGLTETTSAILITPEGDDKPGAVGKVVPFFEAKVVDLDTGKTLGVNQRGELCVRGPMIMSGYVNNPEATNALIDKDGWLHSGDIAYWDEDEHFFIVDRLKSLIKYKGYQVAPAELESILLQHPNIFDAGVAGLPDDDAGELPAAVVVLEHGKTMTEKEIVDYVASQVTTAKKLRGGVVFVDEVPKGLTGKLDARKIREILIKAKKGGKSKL
#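 Biochemical qHTS: compound (6-point titration) added to 10uM D-luciferin plus 10uM ATP in Tris acetate pH 7.5 buffer with Mg, Tween-20 and BSA, then purified enzyme at 10nM; light output imaged.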
# GPT2 inhibitor – inhibitors of human GPT2 alanine aminotransferase. Recombinant GPT2, coupled pyruvate oxidase/HRP Amplex Red fluorescence. AID 1671188. Potency, µM (series often up to 57.7 µM), for the others: at the top dose activity change, negative = inhibition, usual class: inhibitors. 0.25% of 100,000 active; further: on the % scale 0 is the no-effect control and ±100 the full control effect; nearly all actives have a fitted effect of over 60% in size
#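 Recombinant GPT2 (10ng/uL) with 250uM a-KG and 2mM L-alanine, 30 min at room temperature, in HEPES pH 7.5 buffer. Pyruvate detected by pyruvate oxidase/HRP/Amplex Red fluorescence after 30 min in the dark; AOA (50uM) as positive control.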
# FLuc SDR -ATP – binders stabilizing firefly luciferase, without ATP | shares compounds with FLuc inh-1 | Purified FLuc-C-HiBiT, Nano-Glo HiBiT luminescence, no ATP | Potency, µM (doses to about 32.7 µM), inactives show at the highest dose activation (signal gain), hits mostly activators | 7.8% of 1,300 active; further: nearly all actives have a fitted effect of over 55% in size
# FLuc SDR ATP – stabilizes firefly luciferase with ATP present. Potency, µM (highest dose often 32.7 µM), inactives show at the highest dose activation (gain of signal), hits mostly activators. shares compounds with FLuc inh-1. 8.7% of 1,300 active. purified FLuc-C-HiBiT + ATP, HiBiT complementation luminescence;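 further: signal reports ligand binding via conformational change of the enzyme rather than luciferase catalysis; % of control where 0% means no effect; nearly all actives have a fitted effect of over 55% in size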
# FLuc inh-2 – firefly luciferase enzyme inhibition; shares compounds with FLuc inh-1; purified FLuc-C-HiBiT enzyme, luciferin luminescence; Potency, µM (series often up to 32.7 µM), for the others: at the top dose activity change, negative = inhibition, usual class: inhibitors; 42% of 1,300 active; AID 1963320; further: on the % scale 0 is the no-effect control and ±100 the full control effect; nearly all actives have a fitted effect of over 70% in size
# Active calls of the source: *; i = inactive; ? = inconclusive; . = no result given; [ ] = remark or other dose. Unless noted, the call rests on the fitted dose curve; in most records, active means well fitted curve in the direction sought with a large enough effect; inconclusive means small, poorly fitted or top-dose-only effect, or another doubt; inactive means no such curve, though single readings can be large; an effect the other way counts as inactive or inconclusive. Potency means the concentration at half of the fitted maximal effect.
SMILES,NPR1 antag,HEK cytotox,NIH3T3 tox,FLuc inh-1,GPT2 inhibitor,FLuc SDR -ATP,FLuc SDR ATP,FLuc inh-2
CC1=C[C@@H](CN2CCN(CCO)CC2)[C@H](C(C)C)C[C@H]1Cc1nnc(C)o1,2%[70.6 µM],-12%[172 µM],-8%[138 µM],i,i,.,.,.
Cc1ncccc1C(=O)N1CC(Oc2ccc(-c3nc(-c4ccccc4)no3)cc2)C1,?,13µM*,?,1µM*,i,22%,?,6.2µM*
COc1ccc2cc1Nc1ccc(cc1)C[C@H](NCc1ccc(O)cc1)C(=O)N(C)[C@H](C(=O)NCCOc1ccccc1)C2,-4%,?,?,i,-7%,.,.,.
Cc1nc2cc(-c3cccc(F)c3)nn2c(C)c1CCC(=O)NC1CCCCC1,.,.,.,.,.,12%,?,?
Cc1cc(C)cc(-n2ncc3c2CCCC3NC(=O)CCn2nnnc2C)c1 (configuration not stated),6%,5%,-1%,i,-24%,.,.,.
COc1ccccc1-c1noc(CCC(=O)N2CCC(Cc3noc(C)n3)CC2)n1,-2%,-25%,-20%,i,4%,.,.,.
CCOC(=O)CNC(=O)c1cc(-c2ccc(Cl)cc2)cn1C,-16%,-16%,-27%,i,i,.,.,.
O=C(O)c1ccc(-c2noc(-c3ccccc3F)n2)cc1,.,.,.,.,.,?,0.25µM*,0.2µM*
COc1ccc(-c2cc(N3CCOCC3=O)c3cncn3c2)cc1OC,1%[70.6 µM],-7%[172 µM],?,i,-18%[88.5 µM],.,.,.
CC(=O)N1CCCn2nc(C)c(-c3ccccc3OCc3ccccc3)c21,-1%[70.6 µM],?,?,i,-4%[88.5 µM],.,.,.
CC(=O)N1CCCN(c2ccc(-c3nc(-c4ccccc4F)no3)cn2)CC1,-3%,-1%,1%,13µM*,i,13%,?,?
COc1ccccc1-c1[nH]nc2ncc(C(=O)N3CCC(c4ccccc4)CC3)nc12,?,?,?,i,-5%[88.5 µM],.,.,.
COc1ccc(-c2nc3ccccc3s2)cc1NC(=O)c1cccc(F)c1,.,.,.,.,.,9%,8%,-12%
Cn1nc(-c2ccncc2)cc1NC(=O)c1cccc(Br)c1,.,?,?,.,i,.,.,.
O=C1c2cnc(-c3cccc(CO)c3)nc2OCCN1c1cccc(C(F)(F)F)c1,?,?,18µM*,11µM*,2%[88.5 µM],16%[49.3 µM],14%[49.3 µM],?
O=C(c1ccccc1F)N1CCCN(c2cc(-c3ccc(Cl)cc3)[nH]n2)CC1,?,?,?,i,-7%,.,.,.
Cc1ccc2nc(-c3ccc(NC(=O)COc4c(C)ccc(C)c4C)cc3)sc2c1,.,.,.,.,.,17%,15%,?
CCOC(=O)C1CCN(C(=O)C2CCc3nnc(CNC(=O)NC(C)(C)C)n32)CC1 (configuration not stated),.,-8%,-4%,.,-3%,.,.,.
Cc1ccc2nc(-c3ccc(N=Nc4cc(S(=O)(=O)O)c5ccccc5c4O)cc3)sc2c1S(=O)(=O)O,.,.,.,.,.,2%,2%,12µM*
COc1cccc(NC(=O)CCc2nc(-c3ccc(C(C)(C)C)cc3)no2)c1,.,.,.,.,.,20%,16%,7µM*
CCc1nc(-c2ccc(OC3CCN(C(=O)COc4ccc(F)cc4)C3)cc2)no1 (configuration not stated),?,?,?,i,?,.,.,.
O=C(O)C1(CCc2ccccc2)CCCN(c2ncnc3nc[nH]c23)C1 (configuration not stated),2%,-13%,3%,i,i,14%,10%,1%
Cc1c(NC(=O)c2ccc(I)o2)cccc1-c1nc2ccccc2s1,.,.,.,.,.,27%,13%,7µM*
COc1ccc(-c2cc(N3CCC(NC(=O)c4ccc(C)s4)CC3)n[nH]2)cc1,-4%,?,-27%,i,i,.,.,.
COCCN1CCC2(C1)CN(C)c1ccc(C(=O)Nc3ccc(F)cc3)cc12 (configuration not stated),?,79µM*,?,2.8µM*,-28%[88.5 µM],?,?,7.2µM*
SMILES,NPR1 antag,HEK cytotox,NIH3T3 tox,FLuc inh-1,GPT2 inhibitor,FLuc SDR -ATP,FLuc SDR ATP,FLuc inh-2
O=C(O)c1cccc(-c2noc(-c3ccccc3Cl)n2)c1,.,.,.,.,.,2.8µM*,0.0062µM*,0.0035µM*
CC(C)Cc1noc(-c2ccc(N3CCC(O)CC3)nc2)n1,8.9µM*,-27%,?,0.79µM*,1%,24%,?,5.6µM*
C[S+](=O)([O-])CCn1ncc2cc(OCc3cccc(-c4ccc(F)cc4)c3)ccc21,25µM*,?,?,10µM*,-32%[88.5 µM],13%[49.3 µM],12%[49.3 µM],?
Cc1ccc(C2Cn3nnc(C(=O)N4CCC(C(=O)NCCN5CCCC5)CC4)c3CO2)cc1 (configuration not stated),0%,-7%,i,13µM*,2%,13%,?,?
CCOCCN1C(=O)COC[C@@H]1[C@H](O)c1ccc(NC(=O)COc2ccccc2)cc1,0%[70.6 µM],-27%[172 µM],-20%[138 µM],i,4%[88.5 µM],.,.,.
O=C(NC1CCCN(c2cc(-c3ccc(F)cc3)[nH]n2)C1)c1ccc2ncccc2c1 (configuration not stated),-19%,?,?,4.5µM*,?,-3%,-3%,8.8µM*
COc1ccc2cc(C3CN(C(=O)c4cccc(CO)c4)CCO3)ccc2c1 (configuration not stated),10µM*,28µM*,?,0.56µM*,-8%,?,?,2.5µM*
COc1ccc(C(=O)N[C@@H]2C=C[C@@H](c3c(C)nn(-c4ccc(C(F)(F)F)cc4)c3C)C2)cc1,1%,?,?,i,-14%,.,.,.
COc1cccc(CCNC(=O)c2c(C)noc2-c2cc(OC)cc(OC)c2)c1,-15%,?,?,i,-4%,.,.,.
Cc1cc(=O)n(CC(=O)Nc2ccc(Br)cc2)c(N2CCOCC2)n1,-12%,-31%,?,i,-2%,.,.,.
Cc1c(NC(=O)c2cccc(Cl)c2Cl)cccc1-c1nc2ccccc2s1,.,.,.,.,.,17%,12%,-18%
